Measurements as given in PubChem BioAssay AID1159580 (chemical genetic matrix, 2015).
Values joined by “and” are separate entries in the source; they are usually repeats but may differ in a detail not shown here. Equal values may be shown once. In all, about 5,500 compounds went through this assay and about 2,000 (36%) were called active. About 18% were inconclusive and are not listed. Rule as the data show it: active = normalized growth mostly below about 0.91 (no sharp cut-off); inconclusive = no clear call, values can overlap the other calls; inactive = mostly above about 0.92. This is one part of the list.

Experiment: chemical genetic growth profiling, strain panel (AID 1159580);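 also: tested at 20 µM; growth read once vehicle control cultures reached saturation at 30 °C; 1 = growth at the plate median or of vehicle wells; lower values mean less growth of the strain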
Details: S. cerevisiae deletion strains, growth OD

Measured: normalized growth

COc1c(O)cc2oc3cc(O)c(CC=C(C)C)c(O)c3c(=O)c2c1CC=C(C)C
active: locus YAL013W, strain DEP1, stronger effect = lower value 0.346 | locus YBR021W, strain FUR4, stronger effect = lower value 0.578 | locus YBR229C, strain ROT2, stronger effect = lower value 0.913 | locus YBR231C, strain swc5, stronger effect = lower value 0.851 | locus YCL029C, strain bik1, stronger effect = lower value 0.773 | locus YDL035C, strain GPR1, stronger effect = lower value 0.611 | locus YDL074C, strain BRE1, stronger effect = lower value 0.242 | locus YDL101C, strain DUN1, stronger effect = lower value 0.633 | locus YDL192W, strain arf1, stronger effect = lower value 0.579 | locus YDR069C, strain doa4, stronger effect = lower value 0.89 | locus YDR101C, strain arx1, stronger effect = lower value 0.799 | locus YDR137W, strain rgp1, stronger effect = lower value 0.501 | locus YDR159W, strain sac3, stronger effect = lower value 0.749 | locus YDR162C, strain NBP2, stronger effect = lower value 0.543 | locus YDR195W, strain ref2 0.57 | locus YDR318W, strain mcm21, stronger effect = lower value 0.79 | locus YDR388W, stronger effect = lower value 0.833 | locus YDR392W, strain spt3, stronger effect = lower value 0.673 | locus YDR502C, strain sam2, stronger effect = lower value 0.771 | locus YEL061C, strain CIN8, stronger effect = lower value 0.68 | locus YER015W, strain faa2, stronger effect = lower value 0.901 | locus YER155C, strain BEM2 (second series), stronger effect = lower value 0.704 | locus YER155C, strain BEM2, stronger effect = lower value 0.388 | locus YER167W, strain BCK2, stronger effect = lower value 0.792 | locus YGL078C, strain dbp3, stronger effect = lower value 0.878 | locus YGL086W, strain mad1, stronger effect = lower value 0.681 | locus YGL248W, strain PDE1, stronger effect = lower value 0.67 | locus YGR135W, strain pre9, stronger effect = lower value 0.77 | locus YHR030C, strain SLT2, stronger effect = lower value 0.538 and 0.687 | locus YHR079C, strain IRE1 (second series), stronger effect = lower value 0.918 | locus YHR079C, strain IRE1, stronger effect = lower value 0.56 | locus YHR094C, strain hxt1, stronger effect = lower value 0.901 | locus YHR129C, strain ARP1, stronger effect = lower value 0.545 | locus YHR200W, strain rpn10, stronger effect = lower value 0.78 | locus YIL066C, strain RNR3, stronger effect = lower value 0.553 | locus YIL125W, strain kgd1, stronger effect = lower value 0.744 | locus YIR030C, strain dcg1, stronger effect = lower value 0.867 | locus YJL095W, strain BCK1, stronger effect = lower value 0.307 and 0.797 | locus YJL129C, strain trk1, stronger effect = lower value 0.774 | locus YJL134W, strain LCB3, stronger effect = lower value 0.833 | locus YJL164C, strain tpk1, stronger effect = lower value 0.894 | locus YJL166W, strain qcr8, stronger effect = lower value 0.819 | locus YJL187C, strain SWE1 (second series), stronger effect = lower value 0.518 | locus YJR043C, strain POL32, stronger effect = lower value 0.538 | locus YKL085W, strain MDH1 (second series), stronger effect = lower value 0.724 | locus YKL085W, strain MDH1, stronger effect = lower value 0.724 | locus YKL190W, strain CNB1, stronger effect = lower value 0.548 | locus YKR001C, strain vps1, stronger effect = lower value 0.365 | locus YLR027C, strain aat2, stronger effect = lower value 0.916 | locus YLR039C, strain RIC1, stronger effect = lower value 0.263 | locus YLR058C, strain SHM2, stronger effect = lower value 0.642 | locus YLR113W, strain HOG1, stronger effect = lower value 0.426 | locus YLR262C, strain YPT6 (second series), stronger effect = lower value 0.667 | locus YLR262C, strain YPT6, stronger effect = lower value 0.399 | locus YLR268W, strain sec22, stronger effect = lower value 0.704 | locus YLR320W, strain mms22, stronger effect = lower value 0.843 | locus YLR330W, strain CHS5, stronger effect = lower value 0.534 | locus YLR342W, strain FKS1 (second series), stronger effect = lower value 0.591 | locus YLR371W, strain rom2, stronger effect = lower value 0.358 | locus YLR418C, strain cdc73, stronger effect = lower value 0.259 | locus YML016C, strain PPZ1, stronger effect = lower value 0.674 | locus YML032C, strain rad52, stronger effect = lower value 0.838 | locus YMR058W, strain fet3, stronger effect = lower value 0.9 | locus YMR078C, strain ctf18, stronger effect = lower value 0.903 | locus YMR205C, strain PFK2, stronger effect = lower value 0.822 | locus YMR223W, strain ubp8, stronger effect = lower value 0.786 | locus YMR263W, strain SAP30, stronger effect = lower value 0.726 | locus YMR307W, strain GAS1, stronger effect = lower value 0.474 | locus YNL067W, strain RPL9B, stronger effect = lower value 0.719 | locus YNL071W, strain lat1, stronger effect = lower value 0.562 | locus YNL153C, strain GIM3, stronger effect = lower value 0.625 | locus YNL233W, strain BNI4, stronger effect = lower value 0.51 | locus YNL250W, strain rad50, stronger effect = lower value 0.862 | locus YNL271C, strain bni1, stronger effect = lower value 0.883 | locus YNL298W, strain CLA4, stronger effect = lower value 0.831 | locus YNL307C, strain MCK1, stronger effect = lower value 0.385 | locus YNR052C, strain pop2, stronger effect = lower value 0.781 | locus YOL006C, strain TOP1, stronger effect = lower value 0.279 | locus YOL147C, strain pex11, stronger effect = lower value 0.694 | locus YOR061W, strain CKA2, stronger effect = lower value 0.707 | locus YOR069W, strain VPS5, stronger effect = lower value 0.735 | locus YOR136W, strain idh2, stronger effect = lower value 0.899 | locus YOR144C, strain elg1, stronger effect = lower value 0.755 | locus YOR184W, strain ser1, stronger effect = lower value 0.331 | locus YOR231W, strain MKK1, stronger effect = lower value 0.531 | locus YPL051W, strain arl3, stronger effect = lower value 0.782 | locus YPL055C, strain LGE1, stronger effect = lower value 0.274 | locus YPL256C, strain CLN2, stronger effect = lower value 0.741 | locus YPR163C, strain tif3, stronger effect = lower value 0.544 | locus YPR167C, strain met16, stronger effect = lower value 0.786 | strain wtn01, stronger effect = lower value 0.697
inactive: locus YAL021C, strain ccr4, stronger effect = lower value 1 | locus YAL026C, strain drs2, stronger effect = lower value 0.982 | locus YAL030W, strain snc1, stronger effect = lower value 0.984 | locus YBR009C, strain hhf1, stronger effect = lower value 0.983 | locus YBR023C, strain chs3, stronger effect = lower value 0.923 | locus YBR171W, strain sec66, stronger effect = lower value 1.02 | locus YBR279W, strain paf1, stronger effect = lower value 0.968 | locus YCL011C, strain gbp2, stronger effect = lower value 0.912 | locus YCL016C, strain dcc1, stronger effect = lower value 0.957 | locus YCL061C, strain MRC1, stronger effect = lower value 0.991 | locus YCL069W, strain vba3, stronger effect = lower value 1.01 | locus YCR088W, strain abp1, stronger effect = lower value 1 | locus YDL005C, strain med2, stronger effect = lower value 1.05 | locus YDL040C, strain nat1, stronger effect = lower value 1 | locus YDL185W, strain tfp1, stronger effect = lower value 0.916 | locus YDR001C, strain nth1, stronger effect = lower value 1.01 | locus YDR297W, strain sur2, stronger effect = lower value 0.923 | locus YDR334W, strain swr1, stronger effect = lower value 0.999 | locus YDR335W, strain msn5, stronger effect = lower value 0.957 | locus YEL003W, strain gim4, stronger effect = lower value 0.937 | locus YEL037C, strain rad23, stronger effect = lower value 1 | locus YEL061C, strain CIN8 (second series), stronger effect = lower value 1.01 | locus YER016W, strain bim1, stronger effect = lower value 0.969 | locus YER110C, stronger effect = lower value 0.952 | locus YER111C, strain swi4, stronger effect = lower value 1.02 | locus YFR010W, strain ubp6, stronger effect = lower value 0.978 | locus YGL167C, strain pmr1, stronger effect = lower value 1.01 | locus YGL173C, strain kem1, stronger effect = lower value 0.979 | locus YGL227W, strain vid30, stronger effect = lower value 1 | locus YGL240W, strain doc1, stronger effect = lower value 0.887 | locus YGL253W, strain hxk2, stronger effect = lower value 0.99 | locus YGR252W, strain gcn5, stronger effect = lower value 0.833 | locus YHR013C, strain ard1, stronger effect = lower value 0.985 | locus YHR027C, strain rpn1, stronger effect = lower value 0.969 | locus YHR142W, strain chs7, stronger effect = lower value 0.89 | locus YIL073C, strain SPO22, stronger effect = lower value 0.695 | locus YJL092W, strain hpr5, stronger effect = lower value 1 | locus YJL115W, strain asf1, stronger effect = lower value 1.03 | locus YJL154C, strain vps35, stronger effect = lower value 1.04 | locus YJL168C, strain set2, stronger effect = lower value 0.948 | locus YJL187C, strain SWE1, stronger effect = lower value 0.936 | locus YJR066W, strain TOR1, stronger effect = lower value 0.891 | locus YKL009W, strain mrt4, stronger effect = lower value 0.885 | locus YKL068W, stronger effect = lower value 0.947 | locus YKL160W, strain elf1, stronger effect = lower value 0.904 | locus YKR026C, strain gcn3, stronger effect = lower value 1 | locus YKR091W, strain srl3, stronger effect = lower value 1.01 | locus YLL001W, strain dnm1, stronger effect = lower value 0.963 | locus YLL026W, stronger effect = lower value 1 | locus YLL041C, strain sdh2, stronger effect = lower value 0.986 | locus YLR102C, strain apc9, stronger effect = lower value 0.93 | locus YLR258W, strain gsy2, stronger effect = lower value 0.939 | locus YLR342W, strain FKS1, stronger effect = lower value 0.944 | locus YLR357W, strain rsc2, stronger effect = lower value 0.957 | locus YLR370C, strain arc18, stronger effect = lower value 0.982 | locus YLR384C, strain iki3, stronger effect = lower value 0.983 | locus YML124C, strain tub3, stronger effect = lower value 0.938 | locus YMR125W, strain sto1, stronger effect = lower value 1.01 | locus YMR129W, stronger effect = lower value 0.974 | locus YMR231W, strain pep5, stronger effect = lower value 1 | locus YNL183C, strain NPR1, stronger effect = lower value 0.887 | locus YNL209W, strain ssb2, stronger effect = lower value 0.968 | locus YNL248C, strain rpa49, stronger effect = lower value 0.994 | locus YNL322C, strain KRE1 (second series), stronger effect = lower value 0.995 | locus YNR049C, strain mso1, stronger effect = lower value 0.967 | locus YOL012C, strain htz1 0.271 | locus YOR001W, strain rrp6, stronger effect = lower value 0.916 | locus YOR070C, strain gyp1, stronger effect = lower value 0.95 | locus YOR080W, strain dia2, stronger effect = lower value 0.984 | locus YOR083W, strain WHI5, stronger effect = lower value 0.941 | locus YOR106W, strain vam3, stronger effect = lower value 0.916 | locus YOR265W, strain rbl2, stronger effect = lower value 0.964 | locus YOR270C, strain vph1, stronger effect = lower value 0.881 | locus YOR290C, strain snf2, stronger effect = lower value 0.912 | locus YOR316C, strain cot1, stronger effect = lower value 0.927 | locus YPL078C, strain atp4, stronger effect = lower value 0.991 | locus YPL106C, strain sse1, stronger effect = lower value 0.856 | locus YPL240C, strain hsp82, stronger effect = lower value 0.951 | locus YPR119W, strain clb2, stronger effect = lower value 0.931 | locus YPR141C, strain kar3, stronger effect = lower value 0.96
